We go through 60 compounds from PubChem BioAssay AID1850 (Southern Research Specialized Biocontainment Screening …, 2009).

About 1,000 (0.32%) of roughly 310,000 compounds were called active. A selection follows. Results with a measured potency or affinity are listed apart. Unmarked numbers belong to inactive results. No rule for the calls is given here.

A short description of this assay: PhoP regulon inhibitors, Salmonella typhi PhoP promoter GFP reporter, confirmatory (AID 1850).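 Also: 0% = induced wells with vehicle and 100% = uninduced wells.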 As to conditions: fluorescence, 4 h, at 50 µM, hits give high values.
Broadly, the inhibition is the drop in the measured response relative to a control, in per cent. Take `S=c1[nH]nc(COc2ccc(Cl)cc2)n1-c1ccc(Cl)cc1`: the inhibition was 2.37%. For `Cc1ccc(N=Nc2ccc(O)c3ncccc23)cc1` the value was -8.35%. Consider `Cc1ccccc1N=Nc1ccc(O)c2ncccc12`, for which the inhibition is -0.137%. `CCOc1ccc(N(CC(=O)NC2CCCCC2)C(=O)CCC(=O)Nc2cc(C)ccn2)cc1`: the inhibition was 2.46%. With `COc1ccc(C(CCN)c2ccc3c(c2)OCO3)cc1` (stereo not given), the inhibition was -14.2%. In the case of `COc1ccc(C(CCNCc2ccc(N(C)C)cc2)c2ccccc2)cc1` (stereo not given) it was 6.13%; in that of `Cc1ccccc1OCCN1C(=O)c2ccccc2C1=O`, -6.01%; in that of `CCCNC(=O)COC(=O)c1ccc(S(=O)(=O)N2CCCCCC2)cc1`, -7.39%. With `CCCCCCC(=O)N1CCN(c2cc3c(cc2F)c(=O)c(C(=O)O)cn3CC)CC1`, the inhibition was -12.4%. For the compound `CCCCCCCC(=O)N1CCN(c2cc3c(cc2F)c(=O)c(C(=O)O)cn3CC)CC1`, the inhibition is 9.58%. Consider `CCn1cc(C(=O)O)c(=O)c2cnc(N3CCN(C(=S)Nc4ccccc4)CC3)nc21`, for which the inhibition is 7.15%.

On to `CCCCCCCCCC(=O)N1CCN(c2cc3c(cc2F)c(=O)c(C(=O)O)cn3CC)CC1`, for which the inhibition is -9.96%. With `C=CCNC(=S)N1CCN(c2ncc3c(=O)c(C(=O)O)cn(CC)c3n2)CC1`, the inhibition was -7.57%. On to `CCCCCCCCC(=O)N1CCN(c2cc3c(cc2F)c(=O)c(C(=O)O)cn3CC)CC1`, for which the inhibition was -9.35%. In the case of `Cn1ccnc1SCC(=O)NC1CCCC1` it was -6.69%; in that of `Cc1cccc2cc(CN(C(=O)c3cccc([N+](=O)[O-])c3)C(C)C)c(=O)[nH]c12`, -4.34%. For `COc1ccc(NC(=O)c2nc3nc(C)cc(C(F)F)n3n2)cc1OC`, the inhibition was -3.09%. With `CC(C)(C)c1ccc(CS(=O)(=O)CC2(O)CCN(C(=O)c3cccc(C(F)(F)F)c3)CC2)cc1`, the inhibition was -0.12%. With `CS(=O)(=O)c1ccc(Cl)c(NC(=O)COC(=O)Cc2c[nH]c3ccccc23)c1`, the inhibition is -1.58%. For the compound `Cc1cc(N(CCO)CCO)ccc1N=Nc1cc(F)ccc1F`, the inhibition was 22.3%. Turning to `CCCOc1cccc(C(=O)Nc2cccc3ncccc23)c1`, the inhibition is -5.81%. Take `CCOc1ccc(S(=O)(=O)N2CCN(C(=O)c3sccc3C)CC2)cc1`: the inhibition is -3.32%. For `CCCCCCn1cc(C(=O)O)c(=O)c2cc(F)c(N3CCN(C(=O)OCC)CC3)cc21` the value was -8.26%.

Turning to `CCOC(=O)c1cn(CC)c2cc(N3CCCCC3)c(F)cc2c1=O`, the inhibition was -24.8%. In the case of `CCCCCCn1cc(C(=O)O)c(=O)c2cc(F)c(N3CCN(C)CC3)cc21`, the inhibition was -6.43%. For `CCCCNc1nnc(SCC(=O)N2CCN(S(=O)(=O)c3ccc4ccccc4c3)CC2)s1` the value was -3.79%; for `CC(=O)Nc1cccc(C(=O)OC(C)C(=O)NC2CCCc3ccccc32)c1` (stereo not given), -2.01%; for `CCNc1cc(N2CCOCC2)nc(SC)n1`, 7.57%. For the compound `COC(=O)C(c1cc(OC)c(O)c(OC)c1)(N1CCNC(C)C1)C(F)(F)F` (stereo not given), the inhibition was -16.6%.

On to `COc1c(F)c(F)cc2c(=O)c(C(=O)O)cn(C3CC3)c12`, for which the inhibition is 1.27%. Consider `Cc1cccc(-c2cc(=O)c(C(=O)O)cn2-c2ccc(F)cc2F)c1`, for which the inhibition is -13.4%. Regarding `CCOC(=O)c1cn(C2CC2)c2c(F)c(NCCCN(C)C)c(F)cc2c1=O`, the inhibition is 4.81%. Regarding `O=C(O)c1cn(-c2ccc(N3CCCC3)c(F)c2)c2c(F)c(F)c(F)cc2c1=O`, the inhibition is -7.01%.

Consider `O=C(O)c1cn(C2CCCCC2)c2ccccc2c1=O`, for which the inhibition was 2.42%. As to `CCOC(=O)c1cn(C2CC2)c2c(F)c(F)c(F)cc2c1=O`, the inhibition is 5.55%. As to `O=C(Nc1cccnc1)C1CC(c2ccccc2O)=NO1` (stereo not given), the inhibition was -2.59%. For the compound `CCNc1nc(NCC)nc(OCCOC(=O)c2ccccc2)n1`, the inhibition was -3.56%. For `COc1cc(CNCCN2CCOCC2)ccc1OCc1ccccc1Cl` the value was 8.72%. As to `COc1cccc(C2c3[nH]c4ccccc4c3C[C@H]3C(=O)N(c4ccccc4C(=O)N4CCC(C(=O)O)CC4)C(=O)N23)c1` (stereo not given in full), the inhibition is -4.46%. For `O=C(c1cccc(F)c1)N1CCN(C(=O)c2cc3nc(-c4ccco4)cc(C(F)(F)F)n3n2)CC1`, the inhibition was -3.4%. For `COc1cc(NC(=O)Cc2ccc(F)cc2)cc(OC)c1OC`, the inhibition was -5.66%.

As to `CCOC(=O)Cc1csc(NC(NC(=O)CC)(C(F)(F)F)C(F)(F)F)n1`, the inhibition was 0.93%. For `CC1CCCCC1NC(=O)COC(=O)COc1ccccc1Cl` (stereo not given) the value was -4.09%; for `O=C(CCS(=O)(=O)c1cccc2nonc12)N1CCCc2ccccc21`, 4.05%; for `CCOc1ccc(C(=O)Nc2nc(C)c(C(=O)OC)s2)cc1`, -11%. With `Cc1ccc(S(=O)(=O)N2CN3CCN(C3)C2)cc1`, the inhibition is 13.8%. In the case of `CCOc1ccc(S(=O)(=O)N2CN3CCN(C3)C2)cc1` it was -2.97%; in that of `Cc1ccc(N2C(=O)c3ccccc3C2=O)cc1`, -2.86%; in that of `CC(=O)N(c1ccc(Cl)cc1)c1nc(C)cc(C)c1C#N`, 6.97%. Take `O=C(Nc1ccncc1)Nc1ccc(F)c(Cl)c1`: the inhibition was 14.2%. Take `CCc1ccc(NC(=O)Nc2cnccn2)cc1`: the inhibition is -5.86%. In the case of `S=C(NCc1ccc(Cl)cc1)Nc1ccccc1` it was -8.41%; in that of `O=C(Nc1ccncc1)Nc1ccncc1`, 0.03%; in that of `S=C(NCc1ccncc1)Nc1ccc(Cl)cc1`, -0.61%. Take `CCc1ccc(NC(=O)Nc2ccon2)cc1`: the inhibition was -5.91%. Regarding `O=C1CCS/C(=N\N=C\c2ccc(Cl)cc2Cl)N1`, the inhibition was 6.05%.

As to `CCc1ccc(-c2cc3c(=O)n(CC(=O)NCCCN4CCN(C)CC4)ncn3n2)cc1`, the inhibition was 5.21%.

As to `CC1CCCCC1NC(=O)CSc1ccc([N+](=O)[O-])cc1` (stereo not given), the inhibition is 6.99%. Take `Cc1cc(-c2nnc3n2N=C(c2ccc(F)cc2)CS3)n[nH]1`: the inhibition was -5.9%. In the case of `COc1ccccc1-n1c(C)cc(C=O)c1C` it was -1.75%.
